The results in this text go back to PubChem BioAssay (NCATS).

Inconclusive results are not listed. Active and inactive are the calls of the source. The call rests on the fitted dose curve; in most records, active means well fitted cell-killing curve with a large enough effect; inconclusive means small, poorly fitted or top-dose-only effect, or effect the other way; inactive means no such curve, though single readings can be large or run the other way.
Potency means the concentration at half of the fitted maximal effect.

A short description of this assay: Quantitative High-Throughput drug screen in 47 multiple myeloma cell lines against the NCATS MIPE library collection: KMS20_JCRB cell viability assay (AID 1918973). Further: nearly all actives have a fitted effect of over 45% in size. The note with it: CellTiter-Glo ATP, 48 h; series mostly up to 45.8 µM; viability (% of DMSO): at the top concentration. The text has this:
PI: Beverly A. Mock Ph.D.
Laboratory of Cancer Biology and Genetics,
Center for Cancer Research, National Cancer Institute,
National Institute of Health, Bethesda, Maryland
Drug resistance and disease progression are common in multiple myeloma (MM) patients, underscoring the need for new therapeutic combinations. […] We hypothesized that effective combinations would reduce MYC expression and enhance p16 activity. […] These preclinical data identify potentially useful drug combinations for evaluation in drug-resistant MM and reveal potential mechanisms of combined drug sensitivity.
Described herein is the primary MIPE qHTS used to cherrypick compounds. Validated compounds were then further tested for potential synergistic activiy.
[1] Peat TJ, Gaikwad SM, Dubois W, Gyabaah-Kessie N, Zhang S, Gorjifard S, Phyo Z, Andres M, Hughitt VK, Simpson RM, Miller MA, Girvin AT, Taylor A, Williams D, D'Antonio N, Zhang Y, Rajagopalan A, Flietner E, Wilson K, Zhang X, Shinn P, Klumpp-Thomas C, McKnight C, Itkin Z, Chen L, Kazandijian D, Zhang J, Michalowski AM, Simmons JK, Keats J, Thomas CJ, Mock BA. Drug combinations identified by high-throughput screening promote cell cycle transition and upregulate Smad pathways in myeloma. Cancer Lett. 2023 Aug 1;568:216284. doi: 10.1016/j.canlet.2023.216284. Epub 2023 Jun 24. PMID: 37356470; PMCID: PMC10408729.
SEQUENCE No. (e.g., 1, 2, 3, etc.); […] (e.g., Cells, Incubation, Reagent, etc.); VALUE and DESCRIPTION.
1; Cells; 5 uL; white, solid bottom 1536-well Greiner assay plate.
2; Compounds; 23 nL; Kalypsis pin tool (Wako USA) equipped with a 1536-well pin head to transfer to the assay plates.
3; Incubation; 48 hours; 37C incubation.
4; Reagent;5uL; CellTiter Glo (Promega).
5; Detector; 425V; Luminescence; Viewlux PerkinElmer.
NOTES (numbers refer to Sequence numbers above)
1. The cell-based screening methods employed in this study were like those previously published. Briefly, the corresponding myeloma cell lines were screened in 1,536-well plates with 500 cells, 5-uL per well for inhibition of cell viability (assessed by measuring ATP levels with CellTiterGlo).
2. NCATS MIPE 4.0 library of approved and investigational drugs were added using the Kalypsis pin tool. Wells treated with DMSO only for 100% viability and media only wells for 0% viability were used as controls.
3. The assay plates were covered and incubated for 48 hours in a 37C, 5% CO2 incubator with controlled humidity.
4. After 48 hours, CellTilter-GloTM luminescent substrate mix (Promega) reagent was added to the assay plate and plates we incubated for 5 min at room temperature.
5. Signal was measured as median relative luminescence units on a ViewLux (PerkinElmer) multiplate reader.
[1] Heske CM, Davis MI, Baumgart JT, Wilson K, Gormally MV, Chen L, Zhang X, Ceribelli M, Duveau DY, Guha R, Ferrer M, Arnaldez FI, Ji J, Tran HL, Zhang Y, Mendoza A, Helman LJ, Thomas CJ. Matrix Screen Identifies Synergistic Combination of PARP Inhibitors and Nicotinamide Phosphoribosyltransferase (NAMPT) Inhibitors in Ewing Sarcoma. Clin Cancer Res. 2017 Dec 1;23(23):7301-7311. doi: 10.1158/1078-0432.CCR-17-1121. Epub 2017 Sep 12. PMID: 28899971; PMCID: PMC6636827.
With `O=C(NC1CCNCC1)c1[nH]ncc1NC(=O)c1c(Cl)cccc1Cl`, the Potency is 469 nM (active).
For the compound `C=CCn1c(=O)c2cnc(Nc3ccc(N4CCN(C)CC4)cc3)nc2n1-c1cccc(C(C)(C)O)n1`, the Potency is 8330 nM (active).
Turning to `COc1cc2c(Oc3ccc(NC(=O)C4(C(=O)Nc5ccc(F)cc5)CC4)cc3F)ccnc2cc1OCCCN1CCOCC1`, the Potency is 1870 nM (active).
The same measure, in the same setting: under `COc1cc(OC2CCN(C)CC2)ccc1Nc1ncc2c(n1)n(C1CCCC1)c(=O)n2C` stands 7430 nM (active).
Turning to `CNC(=O)CN1CCC(Oc2cc3c(Nc4cccc(Cl)c4F)ncnc3cc2OC)CC1`, the Potency is 41.8 nM (active).
Turning to `Cc1cc(Nc2cc(N3CCN(C)CC3)nc(Sc3ccc(NC(=O)C4CC4)cc3)n2)n[nH]1`, the Potency was 4690 nM (active).
On the same count and under the same terms, the result for `C=CC(=O)Nc1cccc(Oc2nc(Nc3ccc(N4CCN(C)CC4)cc3)ncc2Cl)c1` reads 1870 nM (active); that for `N#CCNC(=O)c1ccc(-c2ccnc(Nc3ccc(N4CCOCC4)cc3)n2)cc1`, 13200 nM (active).
On the same count and under the same terms, the result for `Cc1cnc(Nc2ccc(F)cc2Cl)nc1-c1c[nH]c(C(=O)N[C@H](CO)c2cccc(Cl)c2)c1` reads 3320 nM (active); that for `O=C(Nc1ncc(-c2cc(C(F)F)nn2-c2c(Cl)cccc2Cl)s1)C1CC1`, 469 nM (active); that for `Cc1coc2c1C(=O)C(=O)c1c-2ccc2c1CCCC2(C)C`, 9350 nM (active).
For `CC(C)=CCCC(C)=CCCC(C)=CCSc1ccccc1C(=O)O`, the Potency was 5260 nM (active).
Regarding `NC1(Cc2ccc(Cl)cc2)CCN(c2ncnc3[nH]ccc23)CC1`, the Potency is 3320 nM (active).
`CC1(O)CC(c2nc(-c3ccc4ccc(-c5ccccc5)nc4c3)c3c(N)nccn23)C1` (stereo not given): the Potency was 1180 nM (active).
For the compound `Cc1ccc(NC(=O)C2(c3ccc4c(c3)OC(F)(F)O4)CC2)nc1-c1cccc(C(=O)O)c1`, the Potency is 83.3 nM (active).
Take `COCCOc1ccc2c(c1)ncn2-c1ccc2cccc(N3CCC(N)CC3)c2n1`: the Potency was 74.3 nM (active).
Consider `COC(=O)c1ccc2c(C(=Nc3ccc(N(C)C(=O)CN4CCN(C)CC4)cc3)c3ccccc3)c(O)[nH]c2c1`, for which the Potency was 2640 nM (active).
`CC(C)c1ccc(Cn2ccc3c4c(N)nc(NC5CC5)nc4ccc32)cc1`: the Potency is 3720 nM (active).
For `Nc1cc(C(F)(F)F)c(-c2cc(N3CCOCC3)nc(N3CCOCC3)n2)cn1`, the Potency is 1180 nM (active).
Consider `COc1c(N2C[C@@H]3CCCN[C@H]3C2)c(F)cc2c(=O)c(C(=O)O)cn(C3CC3)c12`, for which the “viability (% of DMSO)” value was 125% (inactive).
Regarding `Cc1cc(CN2CCN(c3c(Br)cnc4nc(-c5ccc(N6CCN(C)CC6)cc5)[nH]c34)CC2)no1`, the Potency is 2350 nM (active).
With `Cn1c2ccccc2c2c3c(c4c5ccccc5n(CCC#N)c4c21)CNC3=O`, the Potency is 1480 nM (active).
For the compound `O=C(Nc1nc2cccc(-c3ccc(CN4CCS(=O)(=O)CC4)cc3)n2n1)C1CC1`, the Potency is 18700 nM (active).
Still for that read-out and setting: under `CC(=O)c1c(C)c2cnc(Nc3ccc(N4CCNCC4)cn3)nc2n(C2CCCC2)c1=O` stands 7430 nM (active).
Take `COc1cc2c(Nc3ccc(NC(=O)c4ccccc4)cc3)ncnc2cc1OCCCN1CCOCC1`: the Potency was 10500 nM (active).
In the case of `CCn1cc(-c2ccnc3[nH]c(-c4cccc(CN(C)C)c4)cc23)c(-c2ccc(NC(=O)N(C)C)cc2)n1`, the Potency is 4180 nM (active).
Take `COc1cc2ncnc(Nc3ccc(F)c(Cl)c3)c2cc1NC(=O)C=CCN1CCCCC1`: the Potency is 2960 nM (active).
On the same count and under the same terms, the result for `COc1cccc2c(NCc3ccccc3)nc(-n3c(N)nc4ccccc43)nc12` reads 2960 nM (active); that for `Nc1cccc(-c2cc3c(Oc4cccc(O)c4)ncnc3[nH]2)c1`, 18700 nM (active).
On to `O=C(CCCCCCC(=O)Nc1ccc([C@H]2O[C@@H](CSc3nc(-c4ccccc4)c(-c4ccccc4)o3)C[C@@H](c3ccc(CO)cc3)O2)cc1)NO`, for which the Potency was 6620 nM (active).
On the same count and under the same terms, the result for `Cc1ccc(C(=O)Nc2ccc(CN3CCN(C)CC3)c(C(F)(F)F)c2)cc1C#Cc1cnc2cccnn12` reads 833 nM (active); that for `COc1ccc(OC)c(-c2nnc3ccc(-c4ccc(OC)c(O[C@@H]5CCOC5)c4)nn23)c1`, 5260 nM (active).
Consider `COc1cc(=C2C=c3ccccc3=N2)[nH]c1=Cc1[nH]c(C)cc1C`, for which the Potency was 7430 nM (active).
In the case of `CC(C)(C)c1cnc(CSc2cnc(NC(=O)C3CCNCC3)s2)o1`, the Potency was 74.3 nM (active).
`COc1cc(C(C)C)c2c(c1)S(=O)(=O)N(COc1cc(=O)n3cccc(OCCN4CCCCC4)c3n1)C2=O`: the Potency is 18700 nM (active).
Take `Cc1nc2cnc3ccc(C#Cc4cccnc4)cc3c2n1-c1ccc(C(C)(C)C#N)cc1`: the Potency was 14.8 nM (active).
The same measure, in the same setting: the result for `COC(=O)Nc1ccc(-c2nc(N3CCOCC3)c3cnn(C4CCN(Cc5cccnc5)CC4)c3n2)cc1` reads 1 nM (active); that for `CC(NCc1ccc2c(c1)nc(NC(=O)c1ccc(-c3cn[nH]c3)s1)n2CC(C)(C)O)C(C)(C)C` (stereo not given), 235 nM (active).
On to `CCN1CCN(CC(=O)Nc2ccc(-c3cccc4c(=O)cc(N5CCOCC5)oc34)c3sc4ccccc4c23)CC1`, for which the Potency was 1180 nM (active).
For the compound `CC(C)(C)OC(=O)Nc1ccc(-c2cc(C(=O)NCCCCCCC(=O)NO)no2)cc1`, the Potency is 2640 nM (active).
